Compound activity as filed in PubChem.
Shown is part of a subset that was picked to be rich in hits.
Sa growth 42C – inhibitors of Staphylococcus aureus growth at 42 °C; S. aureus RN4220 growth, OD600, 20 h; hits give low values; relative growth, % (test concentration not listed); 170,000 tested, 0.53% active; AID 720641;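 active = relative growth at most 50% at the other temperature and 20+ points below 30 °C, or under 10% at both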
S aureus helic – S. aureus DNA helicase inhibition. purified S. aureus helicase, fluorescence unwinding assay. inhibition, % (test concentration not listed). 120,000 tested, 0.05% active. AID 485395; in the data active = inhibition above about 25%, passing the limit was not always enough
HCMV NEC inh – disrupts HCMV UL50-UL53 complex binding | inhibition, % (no concentration beside the values) | AID 1918969 | HTRF UL50-UL53 interaction, normalized percent inhibition | 190,000 tested, 0.15% active; in the data active = inhibition above about 27%, passing the limit was not always enough
Hits are given with their value; i = inactive; nt = no result shown.

SMILES | Sa growth 42C | S aureus helic | HCMV NEC inh
CN1C(=O)NC(=O)/C(=C\C=C\c2ccco2)C1=O | i | i | nt
CCC(=O)NCC(=O)Nc1ccc(Br)cc1C(=O)c1ccccc1 | nt | i | i
O=S(=O)(F)c1ccc(C2=CC(c3ccccc3)n3ncnc3N2)cc1 (stereo unspecified) | nt | nt | i
Cc1ccc(N2C(=O)NC(=O)/C(=C\c3cc(C)n(-c4cc(C(=O)O)cc(C(=O)O)c4)c3C)C2=O)cc1 | nt | nt | 31.9
O=C1NC(=O)C(=Cc2ccccc2)C(=O)N1 | i | i | 99.1
CCn1nc(-c2cccnc2)nc2c(=O)n(C)c(=O)nc1-2 | -0.2 | i | i
CCn1nc(-c2ccccc2)nc2c(=O)n(C)c(=O)nc1-2 | 0.3 | i | 88.3
CCOc1ccc(N2C(=O)NC(=O)/C(=C/c3cc(Cl)c(O)c(OC)c3)C2=O)cc1 | nt | nt | i
C=CCN1C(=O)/C(=C\c2ccc(OC)cc2)C(=O)NC1=S | i | i | i
CN=C1N=P(NC)(NC)N=C(c2ccccc2)N1 | i | i | i
N#Cc1ccc(CN2CCNCC2)cc1 | i | i | i
COc1cc(C=C2C(=O)NC(=O)NC2=O)ccc1OCc1ccc(C(=O)O)cc1 | nt | nt | i
COC(=O)NP(=O)(NNc1ccccc1)OC (stereo unspecified) | i | i | i
CC1(C)CC(=O)C(C2(O)C(=O)NC(=O)NC2=O)=C(O)C1 | i | i | 62.9
COc1cccc(C=C2C(=O)NC(=O)NC2=O)c1 | i | i | i
OC(CNC1CCCCCC1)C(F)(F)F (stereo unspecified) | nt | nt | i
CCCCn1c(=O)c(C(=O)NC)c(O)c2ccccc21 | i | i | i
Oc1cccc2cccnc12 | 0.2 | nt | i
CCN(CC)P1(=O)COc2ccccc2OC1 | i | i | i
COC(=O)C1=C(C)N(C)C(=O)C12c1ccccc1-c1oc(N)nc12 (stereo unspecified) | i | i | i
COc1ccc(CN2C(=O)NC(=O)/C(=C\c3cccc(OC)c3OC)C2=O)cc1 | nt | nt | 77.9
O=C1NC(=S)NC(=O)C1=C/C=C/c1ccco1 | i | i | 77.6
Clc1ccc(CSC(Cn2ccnc2)c2ccc(Cl)cc2Cl)cc1 (stereo unspecified) | -0.3 | nt | i
CC(C)c1ccc(C=C2C(=O)NC(=O)NC2=O)cc1 | i | i | nt
CC(C)CP(=O)(O)c1ccccc1 | i | nt | i
SMILES | Sa growth 42C | S aureus helic | HCMV NEC inh
Cc1ccc(C(=O)N2c3ccc(C)cc3[C@@H]3CN(C)CC[C@H]32)cc1 | i | i | i
CC1(C)CSC(Nc2ccccc2Cl)=N1 | i | i | i
CC(c1ccccc1)N1C(=O)NC(=O)/C(=C/c2coc3ccccc3c2=O)C1=O (stereo unspecified) | i | i | nt
O=c1c2ccccc2[se]n1-c1ccccc1 | 0.3 | nt | i
Cc1nn(-c2ccccc2)c2c1P(=S)(N1CCOCC1)N(C)C(c1ccccc1)=N2 (stereo unspecified) | i | i | i
O=C1NC(=O)C(=Cc2ccc(OCCOc3ccc([N+](=O)[O-])cc3)cc2)C(=O)N1 | nt | nt | i
Cn1c(O)c(/C=C2/C=Nc3ccccc32)c(=O)n(C)c1=O | i | i | i
CN(C)C(=O)Oc1cccc2cccnc12 | i | i | i
O=C(Cn1c2ccccc2c2cn[nH]c(=O)c21)N1CCC2(CC1)OCCO2 | i | i | i
CCCC1COC(Cn2cncn2)(c2ccc(Cl)cc2Cl)O1 (stereo unspecified) | 5.4 | i | i
O=C1NC(=O)C(=Cc2ccc(OCc3ccc(C(=O)O)cc3)c(Br)c2)C(=O)N1 | nt | nt | 62.6
Clc1ccc(CO/N=C(\Cn2ccnc2)c2ccc(Cl)cc2Cl)c(Cl)c1 | -0.4 | nt | i
c1ccc(Cn2ccnc2)cc1 | i | nt | i
N#CC(C#N)=C(C#N)c1ccc(Nc2ccccc2)cc1 | i | i | i
Cc1cc(/C=C2\C(=O)NC(=O)N(c3ccc(F)cc3)C2=O)c(C)n1-c1ccc(C(=O)O)cc1 | nt | nt | i
COCCOC(=O)C1=C(N)OC(C)=C(C(=O)OCc2ccccc2)C12C(=O)Nc1ccccc12 (stereo unspecified) | nt | nt | i
COc1cc(C=C2C(=O)NC(=O)NC2=O)ccc1OS(=O)(=O)c1ccccc1[N+](=O)[O-] | nt | nt | 51.2
CCNC(=O)[C@H]1O[C@@H](n2cnc3c(N)ncnc32)[C@@H](O)C1O (stereo partly specified) | nt | nt | i
Cc1cc(C)c2oc(-c3ccc(N/C=c4\c(C)c(C#N)c5nc6ccccc6n5c4=O)cc3)nc2c1 | i | i | i
Clc1ccc(COC(Cn2ccnc2)c2ccc(Cl)cc2Cl)cc1 (stereo unspecified) | -0.6 | nt | i
Cc1[nH]nc2c1C(c1cccc(O)c1)SCC(=O)N2 (stereo unspecified) | nt | nt | i
Clc1ccc(C(c2ccc(Cl)cc2)n2cc[n+](CC(OCc3ccc(Cl)cc3Cl)c3ccc(Cl)cc3Cl)c2)cc1 (stereo unspecified) | nt | nt | i
O=C1NC(=O)C(=Cc2cccc(OCCOc3ccc([N+](=O)[O-])cc3)c2)C(=O)N1 | nt | nt | 36.8
O=c1c2ccccc2nc(-c2ccccc2)n1-c1ccccc1 | i | i | i
CN1CCN(c2ccc3ccccc3n2)CC1 | nt | nt | i
SMILES | Sa growth 42C | S aureus helic | HCMV NEC inh
COc1ccc(-n2c(C)cc(/C=C3/C(=O)NC(=O)N(Cc4ccco4)C3=O)c2C)cc1 | i | i | i
CN1C(=O)C(=Cc2coc3ccccc3c2=O)C(=O)N(C)C1=O | i | i | 38.8
Cc1oc2ccccc2c1-c1ccc2ccccc2n1 | 33.6 | i | i
NC(=O)CS(=O)(=O)C(c1ccccc1)c1ccccc1 | i | i | i
CCOC(=O)c1ccc(-c2ccc(C=C3C(=O)NC(=O)NC3=O)o2)cc1 | i | i | i
N#CC(C#N)=NNc1ccccc1 | 0.0 | i | i
CCN(CC)C(=O)c1ccc(NC(=O)Cn2nc(-c3ccccc3)c3ccccc3c2=O)cc1 | i | i | i
